According to the supplement of paper PMC3334620:
Over roughly 33,000 sequences, “E-score (-0.5 to 0.5)” has its median near -0.016; the highest 2% begin near 0.31. Many of the other results were omitted from the sample, so the highest values are more common in it than they were.

Molecular target: Cst6 (UniProt P40535)
Assay: PBM E-score (8-mer binding enrichment) (E-score (-0.5 to 0.5)); higher = stronger / more preferred TF binding
Conditions: protein concentration: 200 nM; construct: GST-DNA-binding domain
Description: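 Universal 'all 10-mer' protein binding microarrays (Agilent AMADID 015681) probed with GST-tagged S. cerevisiae TFs (full-length or DBD) made by in vitro transcription/translation (PURExpress), about 100-200 nM. Bound TF was detected with fluorescent anti-GST. Each ungapped 8-mer (which stands for itself and its reverse complement) is scored by the PBM enrichment score (E-score), a modified Wilcoxon-Mann-Whitney statistic from -0.5 to +0.5, computed with the Universal PBM Analysis Suite. Scale: above 0.35 generally sequence-specific binding.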

UniProt P40535, sequence (P40535 whole entry): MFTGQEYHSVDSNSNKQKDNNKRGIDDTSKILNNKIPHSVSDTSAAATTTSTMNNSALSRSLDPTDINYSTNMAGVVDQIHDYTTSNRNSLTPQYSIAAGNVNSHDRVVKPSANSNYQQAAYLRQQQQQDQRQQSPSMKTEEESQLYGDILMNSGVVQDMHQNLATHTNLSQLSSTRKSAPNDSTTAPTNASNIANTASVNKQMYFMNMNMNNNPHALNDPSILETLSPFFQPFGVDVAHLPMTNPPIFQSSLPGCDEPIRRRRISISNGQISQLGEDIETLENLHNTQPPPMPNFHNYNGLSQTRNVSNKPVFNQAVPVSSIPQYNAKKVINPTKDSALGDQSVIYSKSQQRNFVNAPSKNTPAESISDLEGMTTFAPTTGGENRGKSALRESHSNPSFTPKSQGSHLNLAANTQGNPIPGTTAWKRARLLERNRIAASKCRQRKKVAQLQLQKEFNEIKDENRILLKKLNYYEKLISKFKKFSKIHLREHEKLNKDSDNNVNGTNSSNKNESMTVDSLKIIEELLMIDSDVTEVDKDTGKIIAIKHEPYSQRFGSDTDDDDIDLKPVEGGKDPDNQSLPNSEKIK

Sequence	PBM E-score
GACGTAGC	0.166
ATGTTCGA	0.0764
CCATGACG	0.457
TATCATCA	0.341
TATCATAA	0.144
AAGTGAGA	0.00703
ATTACGAG	0.235
ATATAAAG	0.17
ACTTTTCA	0.133
GAGATTAC	0.312
TATCATGA	0.186
CCCAGGGC	-0.337
CTTTGTTC	0.126
AGCGGTCC	-0.134
ACCATGAT	0.146
CCCTGAGA	-0.247
ATCATACG	0.308
CAGAACGG	-0.0224
AATTTATC	0.312
GTAATCAA	0.313
GTCAAGCA	-0.29
CCGTTGCG	0.0674

Sequence	PBM E-score
ACATCATG	0.409
CATCTATA	0.162
TAATGCCA	0.197
AGGGCATC	-0.0843
GTCGCCCA	-0.192
ATGACCTG	0.0198
CGGTGACC	0.115
CACGTATG	0.204
ACATCCAA	0.131
ATCGTCAA	0.223
TAACATCA	0.399
CCGATGAG	-0.087
CTGCGCTC	-0.292
ATGCAAAA	0.22
AGTCACAG	-0.0682
CGCATCCC	-0.216
ATTGTTAC	0.348
GTGATAAA	0.201
ATGTGGGC	-0.068
AATTATGT	0.304
CACGCTGC	-0.246
AGGGGCTG	-0.271

Sequence	PBM E-score
ACGCTGCT	-0.22
AAGAGGAC	-0.249
GGACGTCC	-0.128
AAGCCGAC	-0.231
TATTTTAA	0.259
ACACTTAA	0.105
GGATGTCA	0.277
ATCGCAGG	-0.199
ACACTACT	0.0264
CCGTAACG	-0.0115
ATGCCGCG	0.233
ATCACGTG	0.135
AACCACCA	0.00505
TAACGTTA	0.149
CAGTAGAG	-0.0984
ACGTCACT	0.495
TATAGGCA	-0.112
CTAATTAC	0.243
GCGTAAAA	0.0958
AAACGGCG	0.369
CACAGGAA	-0.0714
ACCTGCTA	-0.0708

Sequence	PBM E-score
ATGCCTCC	-0.0323
CGTCATAA	0.476
AGAACAAG	0.113
CTTCCCGA	-0.0284
GACATTTA	0.115
CGACGGCG	0.257
ATCGTCAT	0.448
AGGCTGCG	-0.225
ACTTGCGC	-0.0133
AAACGTCT	0.14
CTCGTCAG	0.127
TGATATAA	0.323
AACGTAAA	0.274
ACGGTGAT	0.121
CGAGCCCG	-0.126
CAGGCCAA	-0.178
GCCCAGGC	-0.318
CTTCACAA	-0.0895
AAGTAACT	0.204
TAGGCTGA	-0.0803
TGTGGAAA	0.186
AAGCTTTG	-0.087

Sequence	PBM E-score
CAATTACC	0.138
GGATCTAA	-0.0815
AAACGCAA	0.254
ATGTAAGA	0.339
CACTTGGC	-0.08
CCCATGAC	0.336
ACTTGCTC	-0.198
GGGTGACA	0.243
CAAAAATG	0.133
GGAAAACC	-0.0924
AAAATAAT	0.302
AGTGACGC	0.438
AAACTCAC	0.0463
TTCATCAA	0.151
GTCATGAC	0.374
CTTGATGA	0.24
ACCGACGG	-0.0433
AATCATGA	0.338
GCTGTCAC	0.0464
ACAATAGC	-0.178
ATTTTATG	0.248
CGATGACG	0.48
